# Measurements from PubChem BioAssay AID493036 (Sanford-Burnham Center for Chemical Genomics, 2011).
# In all, about 330,000 compounds went through this assay and about 560 (0.17%) were called active.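 How the source made its calls: active means activation at or above 40% of the spot to cytoplasm intensity ratio, with at least 20 cells analyzed; inconclusive means wells under 20 cells, flagged as cytotoxic or low count; inactive means the rest.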 The entries come from a sample that favours actives as a whole.
# Tests used:
# [1] = agonists of human NTR1, primary screen, imaging, U2OS cells, beta-arrestin-GFP, high content (AID 493036); settings: NTR1-U2OS beta-arrestin-GFP spot imaging, agonist mode; measured here: cell count, cytotoxicity flag; at 20 µM;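 on activation: 0% = DMSO without peptide and 100% = 100 nM NTR1 peptide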
# [2] = biological target: Neurotensin receptor type 1 (Homo sapiens) (UniProt P30989); assay: as above; settings: NTR1-U2OS beta-arrestin-GFP spot imaging, agonist mode; at 20 µM; stronger effect = higher value
# Chain of Neurotensin receptor type 1 (Homo sapiens) (P30989 whole entry, looked up): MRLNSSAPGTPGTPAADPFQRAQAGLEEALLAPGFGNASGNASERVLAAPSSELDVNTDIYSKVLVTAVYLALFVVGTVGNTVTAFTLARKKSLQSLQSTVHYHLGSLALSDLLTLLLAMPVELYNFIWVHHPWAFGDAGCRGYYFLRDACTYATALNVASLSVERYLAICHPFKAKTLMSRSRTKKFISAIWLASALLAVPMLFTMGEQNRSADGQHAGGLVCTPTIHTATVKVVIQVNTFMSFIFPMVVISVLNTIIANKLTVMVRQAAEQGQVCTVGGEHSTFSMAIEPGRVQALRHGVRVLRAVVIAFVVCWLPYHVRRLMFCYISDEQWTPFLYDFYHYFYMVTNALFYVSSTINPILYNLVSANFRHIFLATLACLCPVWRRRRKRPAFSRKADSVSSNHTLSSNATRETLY
Compound,cell count [1],activation [2]
CC(C)(C)Nc1c(-c2cccs2)nc2ccccn12,43 cells,1.2% (inactive)
CC(C)(C)OC(=O)N1CCC(NC(=O)c2[nH]cnc2C(=O)N[C@@H](Cc2ccccc2)C(=O)OCc2ccccc2)CC1,74 cells,47.8% (active)
COc1ccc(Cc2nnc(N/N=C/c3ccccc3O)[nH]c2=O)cc1OC,65 cells,0% (inactive)
Cc1nnc(-c2ccc(Oc3ccc(C)c(C)c3)c([N+](=O)[O-])c2)o1,52 cells,-0.2% (inactive)
CN(C(=O)c1cccc(NC(=O)C2CCN(C(=O)OC(C)(C)C)CC2)c1)C1CCC1,52 cells,-0.7% (inactive)
Cc1cc(Cl)ccc1OCc1nc(-c2ccncc2)no1,20 cells,1.2% (inactive)
OC(CN=c1sc2ccccc2n1CC(O)COc1ccccc1)COc1ccccc1 (stereo not drawn),92 cells,58.9% (active)
Cc1ccc(S(=O)(=O)N2CCOCC2)cc1NC(=O)COC(=O)c1cnccn1,51 cells,-0.4% (inactive)
COc1ccc(C)cc1S(=O)(=O)Nc1cc2c3c(c1)CCC(=O)N3CCC2,52 cells,-1.6% (inactive)
CC1=C(C(N)=O)C(c2ccc(Br)cc2)n2ncnc2N1 (stereo not drawn),82 cells,-1.6% (inactive)
CC(C)Cn1c(N)c(C(=O)NCc2cccs2)c2nc3ccccc3nc21,78 cells,41.7% (active)
CCS(=O)(=O)n1nc(-c2ccccc2)nc1SCc1ccccc1,92 cells,6.4% (inactive)
COc1ccc(S(=O)(=O)N2CCCCC2)cc1NC(=O)COc1ccccc1,55 cells,2.1% (inactive)
CCOc1c(N2CCCCC2)c(=O)c1=O,32 cells,2.2% (inactive)
COC(=O)c1ccc(COC(=O)CNC(=O)c2cccc(OC)c2)o1,57 cells,-0.3% (inactive)
Cc1ccc(-n2c(SCC(=O)NCc3ccc4c(c3)OCO4)nnc2-c2cccnc2)c(C)c1,50 cells,-0.8% (inactive)
O=C(N/N=C/c1ccc(OC(=O)c2ccccc2Cl)cc1)c1ccc(O)cc1,65 cells,40.7% (active)
Cc1nn(C)c(Oc2ccccc2)c1CCNS(=O)(=O)c1ccc(F)cc1,76 cells,-0.4% (inactive)
COCC(C)n1c(C)cc(C(=O)CSc2cc(C)c3ccccc3n2)c1C (stereo not drawn),54 cells,5% (inactive)
COc1cc(OC)cc(C(=O)NNC(=O)CCOc2ccccc2OC)c1,73 cells,-0.7% (inactive)
CN1/C(=C\C(=O)c2oc3ccccc3c2N)C(C)(C)c2ccccc21,52 cells,45.5% (active)
CC(C)C(=O)Nc1ccc2c3c(cccc13)CC2,56 cells,0.6% (inactive)
O=c1oc2ccccc2cc1-c1csc(Nc2ccc(O)cc2)n1,50 cells,76.8% (active)
Cc1ccc(Nc2nc(-c3ccc(O)cc3O)cs2)nc1,37 cells,18.9% (inactive)
